Compound activity (PubChem)
Most compounds without a hit are left out; they make up all but 1.8% or so of the library.
DUSP3 inh: blocks human VHR1 dual specificity phosphatase | P51452 | actives 0.52% (n = 290,000) | recombinant VHR phosphatase, pNPP absorbance | inhibition, % at 13.3 µM; in the data active = inhibition above about 50%
Target sequence (P51452 whole entry, looked up): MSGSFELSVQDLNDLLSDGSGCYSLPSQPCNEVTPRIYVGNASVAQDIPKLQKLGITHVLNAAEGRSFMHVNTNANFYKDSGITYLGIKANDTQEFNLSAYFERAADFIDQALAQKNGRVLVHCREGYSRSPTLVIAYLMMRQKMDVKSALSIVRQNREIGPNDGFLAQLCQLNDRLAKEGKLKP
PrPC surface inh: cell surface PrPC inhibition, primary TR-FRET screen. P04156. TR-FRET read-out. inhibition, % at 13.8 µM. actives 0.43% (n = 370,000); in the data active = inhibition above about 24%; also: 0% = median of the test wells and 100% = reference compound wells
Yp Topo-I inh: Y. pestis Topo-I inhibition via cleavage products; Y. pestis Topo-I cleavage product accumulation, plate reader; actives 0.064% (n = 360,000); activity, % at 10 µM; in the data active = activity above about 50%, passing the limit was not always enough
CCHF vOTU inh: blocks the CCHF virus ovarian tumor domain protease; CCHFV vOTU protease, Pep-AMC fluorescence; inhibition, % at 11.5 µM; actives 0.55% (n = 370,000); AID 651958; in the data active = inhibition above about 30%; also: 0% = vehicle wells with enzyme and 100% = no enzyme wells
BH1578 lux ind: quorum light induction in luxS cqsA deficient V. cholerae. activation, % at 18.7 µM. V. cholerae BH1578 lux reporter, luminescence, 6 h. actives 0.16% (n = 350,000); in the data active = activation mostly above about 9.7%, no sharp cut-off
MazF activator: activators of E. coli MazEF toxin-antitoxin RNase; actives 0.32% (n = 350,000); FAM/BHQ RNA-DNA oligo cleavage fluorescence, 5 h; activation, % at 20 µM; P0AE70; in the data active = activation above about 50%
Target sequence (P0AE70 whole entry, looked up): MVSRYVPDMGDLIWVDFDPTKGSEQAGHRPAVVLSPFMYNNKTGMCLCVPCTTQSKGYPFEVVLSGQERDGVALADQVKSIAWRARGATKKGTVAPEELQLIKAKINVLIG
An asterisk follows results filed as active; i = inactive; . = no result given.

SMILES | DUSP3 inh | PrPC surface inh | Yp Topo-I inh | CCHF vOTU inh | BH1578 lux ind | MazF activator
Cc1c(C(c2cccc([N+](=O)[O-])c2O)c2c(C)n(C)n(-c3ccccc3)c2=O)c(=O)n(-c2ccccc2)n1C | 33.8 | -4.6 | -6.9 | -2.3 | -1.4 | -0.4
Nc1c(C(=O)c2ccc(Cl)cc2)sc2nc3c(cc12)CCC3 | -32.7 | -1.6 | -2.9 | -8.7 | 1.4 | 70.4*
Clc1ccc2nc(N3CCNCC3)nc(-c3ccccc3)c2c1 | 51.7* | -20.2 | -3.7 | -27.9 | i | 37.1
Cc1ccc(C2C(C#N)=C(N)SC(N)=C2C#N)c(C)c1 | -11.6 | . | 11.2 | . | -0.5 | -404.2
O=[N+]([O-])c1nn(-c2ccccc2)[n+]([O-])c1N1CCN(c2ccccc2)CC1 | 10.6 | -4.0 | -1.1 | 7.5 | -0.3 | -2.3
Cc1ccc(S(=O)(=O)/N=C2/C=C(C3C(=O)CC(C)(C)CC3=O)C(=O)c3ccccc32)cc1 | -9.9 | -4.2 | -0.8 | 108.0* | -0.3 | -3.5
Cc1cccc(NC(=O)C2=C(O)c3ccccc3N(C)S2(=O)=O)c1 | 18.0 | 5.4 | 2.9 | 0.3 | -1.9 | 3.6
Cc1ccc(C(=O)c2no[n+]([O-])c2C(=O)c2ccc(C)cc2)cc1 | 54.3* | -1.4 | -6.8 | 17.9 | i | 3.4
Cc1nc(P(=O)(c2ccccc2)c2ccccc2)c(N2CCOCC2)o1 | 14.1 | -1.1 | 1.0 | -3.1 | -0.2 | -6.9
COC(=O)[C@]12C[C@H](CC(=O)NCC3CCCCC3)C(=O)N(CCC3=CCCCC3)C1=C[C@H](C(C)C)O[C@@H]2C1CC1 | . | -2.4 | . | 4.6 | . | .
COc1ccc(CN2CCNCC2)cc1 | 59.7* | 1.1 | 3.5 | -7.3 | -0.3 | -12.7
CCCCn1c(N)c(Sc2ccccc2[N+](=O)[O-])c(=O)[nH]c1=O | 51.1* | -31.2 | -0.2 | 5.2 | -3.8 | 0.6
Cc1c(N=C2N=C(NC(=O)Nc3ccc(Cl)cc3)c3ccccc32)c(=O)n(-c2ccccc2)n1C | 3.1 | 8.2 | 3.5 | -5.3 | -0.2 | 87.7*
O=C(CCS(=O)(=O)c1ccc(Cl)cc1)NCCN1C(=O)S/C(=C\c2ccccc2F)C1=O | -2.5 | -2.8 | 25.5 | -6.9 | -0.4 | -6.5
CCC1CCCCN1CCCNC(=O)c1ccc2nc(N3CCC(C)CC3)sc2c1 (centres undefined) | 51.3* | -7.3 | 14.4 | 16.9 | -0.3 | 16.9
CCOc1ccc(C(=O)/C=C/Nc2ccc(S(=O)(=O)Nc3cc(C)nc(C)n3)cc2)cc1 | 50.0* | -0.5 | . | -7.5 | . | -0.9
CC(OC(=O)/C=C/c1ccc2ccccc2n1)C(=O)Nc1ccc(S(N)(=O)=O)cc1 (centres undefined) | . | -5.0 | 2.0 | 12.5 | i | 12.3
CCCCOCCCNC(=O)C[C@H]1C[C@@]2(C(=O)OC)C(=C[C@H](COCc3ccccc3)O[C@@H]2C)N(Cc2ccc3c(c2)OCO3)C1=O | . | -0.6 | . | 14.1 | . | .
COc1ccc(/C=N/NC(=O)c2nn(-c3ccc(C)c(C)c3)c(=O)c3ccccc23)cc1 | 23.5 | 5.5 | 9.9 | 4.7 | -0.4 | -14.0
Clc1ccc2nc(CNc3nc(N4CCOCC4)nc4c3ncn4-c3ccsc3)[nH]c2c1 | . | 19.8 | . | . | . | .
O=C(Nc1ccc2oc(=O)ccc2c1)c1ccc(-c2cccc([N+](=O)[O-])c2)o1 | 58.5* | 13.6 | -4.1 | 10.2 | -2.6 | -32.9
Cc1ccc(Nc2nc(N)c(C#N)c(CC#N)c2C#N)cc1 | 21.6 | 0.1 | 4.0 | -1.9 | 0.1 | 7.7
COc1ccccc1-n1c(C)cc(SC)c(C(C)=O)c1=S | 51.6* | -8.8 | -0.3 | 16.1 | -0.5 | -1.5
OCCN1CCN(C(=S)NCCc2ccccc2)CC1 | -0.9 | 0.5 | 8.1 | -1.6 | i | 6.0
CC1(C)CC(=O)C=C(Nc2ccccn2)C1 | 11.8 | -1.4 | 3.6 | 10.9 | i | -3.1
SMILES | DUSP3 inh | PrPC surface inh | Yp Topo-I inh | CCHF vOTU inh | BH1578 lux ind | MazF activator
COc1cccc(C2=CC(c3ccc(N(C)C)cc3)n3nnnc3N2)c1 (centres undefined) | 25.0 | 6.5 | 12.2 | -3.1 | 4.3 | 181.6*
O=C(O)c1ccc2c(c1)[C@@H]1C=CC[C@@H]1[C@H](c1ccccn1)N2 | . | 14.7 | -11.2 | 54.3* | -0.3 | 0.7
O=C(NC(=O)c1ccc(F)cc1)Nc1nc(-c2cccs2)cc(C(F)(F)F)n1 | -11.0 | 10.6 | 18.9 | -1.4 | -0.3 | 93.8*
O=C(/C=C\Nc1ccc2c(c1)OCO2)c1ccc(Cl)s1 | 25.9 | 9.0 | -1.0 | -5.0 | -2.0 | 85.8*
CC(=O)Oc1cc2cccc(OC(C)=O)c(=O)c2c(OC(C)=O)c1OC(C)=O | 20.6 | . | -6.0 | . | -0.5 | 214.3*
Cc1cc(C)cc(N(C(=O)c2csnn2)C(C(=O)NC2CCCCC2)c2cccnc2)c1 (centres undefined) | 52.9* | -1.5 | -0.3 | 3.2 | -0.3 | 0.5
CCN(c1ccccc1)S(=O)(=O)c1ccc(OC)c(NC(=O)Cn2cnc3c2c(=O)n(C)c(=O)n3C)c1 | 27.2 | 1.9 | -9.2 | -4.8 | -0.2 | -2.3
COc1ccc(/C=C2\SC(=S)N(CCC(=O)N(CCO)Cc3ccccc3)C2=O)cc1OC | 57.3* | -5.4 | 2.5 | -10.5 | i | -37.8
CC(C)(C)c1ccc(S(=O)(=O)N2CCC(C(=O)NCCC3=CCCCC3)CC2)cc1 | . | 3.6 | . | 15.6 | . | .
CCOC(=O)c1c(/N=C/c2cc(OC)cc([N+](=O)[O-])c2O)sc(C)c1C | 7.6 | -0.8 | -0.8 | 0.1 | i | 5.0
CC(C(=O)OCC(=O)c1cccc([N+](=O)[O-])c1)N1C(=O)C2C3C=CC(C3)C2C1=O (centres undefined) | -17.1 | -3.3 | 4.1 | 5.7 | i | 3.6
COc1ccc(S[C@]2(C(=O)N(C)C)CC(=O)N(C(=O)CCc3ccccc3)[C@@H]2c2ccc(OC)cc2)cc1 | . | 16.4 | . | 15.2 | . | .
CCCN(CC1CC1)c1c2c(nc3ncnn13)CCCC2 | . | 7.2 | . | 5.4 | . | .
Cc1cc(C)c(-c2noc(C(=O)OC(C)(C)C)c2C(=O)OC(C)(C)C)c(C)c1 | 0.8 | -1.1 | 33.9 | -1.4 | 51.3* | -2.0
C#CCN1C(=O)S/C(=C\c2ccc(N3CCOCC3)cc2C)C1=O | 9.5 | -0.4 | -2.3 | -6.5 | -0.2 | 310.0*
Cc1ccc(OCCCCn2cnc3ccccc32)c(C)c1 | 55.3* | 18.5 | 21.0 | 8.3 | -0.3 | -6.2
CCOC(=O)C1=C(C)NC(=O)NC1c1ccc(-c2ccc(Cl)cc2)o1 (centres undefined) | 16.6 | 6.5 | 20.8 | 18.9 | 2.3 | -4.3
CCCCCC(=O)Nc1nc(C)c(-c2csc(Nc3cc(OC)ccc3OC)n2)s1 | 51.2* | -6.7 | -34.0 | 26.2 | i | -8.8
Cc1c(/C=N/n2cnnc2)c2ccccc2n1CCOc1ccc(Cl)cc1 | 33.7 | 2.6 | 6.7 | 7.2 | i | 113.0*
O=C(Cn1ncc2c([nH]c3ccccc32)c1=O)N1CCN(c2ccccc2F)CC1 | -12.2 | 1.2 | 3.3 | 6.0 | 0.4 | 3.7
COc1ccc(S[C@]2(C(=O)N(C)C)CC(=O)N(C(=O)C3CC3)[C@@H]2c2ccc(OC)cc2)cc1 | . | -5.9 | . | -1.7 | . | .
Cc1ccc(S(=O)(=O)NC2=C(N3CCN(Cc4ccccc4)CC3)C(=O)c3ccccc3C2=O)cc1 | -5.8 | -27.0 | 2.7 | 5.9 | -0.2 | 0.3
CNC[C@@H]1OCc2ccccc2-c2c(n(C)c3ccccc23)C(=O)N([C@H](C)CO)C[C@H]1C | . | -10.6 | 12.3 | -7.6 | i | 12.8
CCc1cc2c(nc1CC)CCCN2C | . | -0.7 | . | -43.9 | . | .
CSC1=N/C(=C\c2ccc(C)s2)C(=O)S1 | -6.7 | 4.4 | -2.1 | -4.8 | -0.7 | 532.4*
Cc1[nH]n(-c2nc(-c3ccc(Cl)cc3)cs2)c(=O)c1N=Nc1ccc(O)cc1 | -21.4 | 11.6 | 2.0 | -1.4 | i | 11.0
